This note sets out measurements from PubChem BioAssay.

The target in the test is Focal adhesion kinase 1 (Homo sapiens) (UniProt Q05397). As to the kind of experiment: PTK2 protein binding on printed compound slides – biochemical, small-molecule microarray, 635/667 nm fluorescence, BSA, DTT, primary screen (AID 1130).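 Note: composite of spot emission at 667 nm and signal to noise over triplicate slides.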 The settings on record: 635 nm fluorescence, higher = more signal.
Chain of Focal adhesion kinase 1 (Homo sapiens) (Q05397 whole entry, looked up): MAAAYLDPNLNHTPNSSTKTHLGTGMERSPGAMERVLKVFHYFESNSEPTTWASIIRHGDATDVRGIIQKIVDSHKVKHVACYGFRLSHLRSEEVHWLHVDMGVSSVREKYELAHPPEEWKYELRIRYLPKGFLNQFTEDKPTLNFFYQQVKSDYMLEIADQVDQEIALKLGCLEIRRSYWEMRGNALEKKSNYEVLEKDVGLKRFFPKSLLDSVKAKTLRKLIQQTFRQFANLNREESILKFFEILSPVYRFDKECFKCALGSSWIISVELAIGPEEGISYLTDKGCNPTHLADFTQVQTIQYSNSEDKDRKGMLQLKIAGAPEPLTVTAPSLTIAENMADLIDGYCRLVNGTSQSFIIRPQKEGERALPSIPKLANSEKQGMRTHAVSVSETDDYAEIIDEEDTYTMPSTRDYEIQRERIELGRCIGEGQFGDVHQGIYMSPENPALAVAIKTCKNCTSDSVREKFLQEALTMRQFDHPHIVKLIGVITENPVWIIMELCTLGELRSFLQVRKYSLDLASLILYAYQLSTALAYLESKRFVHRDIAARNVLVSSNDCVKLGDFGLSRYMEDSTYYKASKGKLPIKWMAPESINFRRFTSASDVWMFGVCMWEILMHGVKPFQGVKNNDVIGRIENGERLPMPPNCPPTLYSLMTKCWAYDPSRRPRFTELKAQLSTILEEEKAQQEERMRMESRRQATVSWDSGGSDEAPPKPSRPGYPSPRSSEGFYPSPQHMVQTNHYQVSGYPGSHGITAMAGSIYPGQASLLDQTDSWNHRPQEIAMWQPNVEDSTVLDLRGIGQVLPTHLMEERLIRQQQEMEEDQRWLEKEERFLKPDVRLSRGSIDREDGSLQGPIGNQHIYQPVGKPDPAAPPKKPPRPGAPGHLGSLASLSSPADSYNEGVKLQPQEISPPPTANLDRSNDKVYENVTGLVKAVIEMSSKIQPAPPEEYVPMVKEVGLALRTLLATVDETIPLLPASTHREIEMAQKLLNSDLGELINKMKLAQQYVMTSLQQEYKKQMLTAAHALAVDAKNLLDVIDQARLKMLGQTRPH
In turn, `CCCC[C@H]1OB(O)C[C@H]2C1=C(COc1ccccc1)C[C@H]1C(=O)N(C)C(=O)[C@H]12` registered a composite z-score of -0.281.

With `O=C1O[C@H](c2ccccc2)[C@H](c2ccccc2)N2[C@H]1[C@@H](C(=O)N1CCN(c3ncccn3)CC1)[C@]1(C(=O)Nc3ccc(C#CC4=CCCCC4)cc31)[C@H]2c1ccc(O)cc1`, the composite z-score stood at 0.0908.

For `C#CCN(CC=C(C)C)[C@H](CO)c1ccccc1`, the composite z-score is -0.122.

Take `Cc1ccc(S[C@]2(C(=O)NCCN3CCOCC3)CC(=O)N(Cc3ccccc3Cl)[C@@H]2c2ccc(CO)cc2)cc1`: the composite z-score was determined as 0.155.

`O=C1NC(=O)C2C1C=CC(C(O)Cc1ccccc1)N2Nc1ccc(Cl)cc1Cl` (stereo unspecified) registered a composite z-score of 0.247.

Turning to `C=CCOC(=O)[C@@H]1[C@H]2C(=O)O[C@H](c3ccccc3)[C@H](c3ccccc3)N2[C@H](c2ccc(OCCOC(=O)[C@@H]3C[C@@H]4C(=O)N5CCC[C@H]5C(=O)N4[C@@H]3c3ccc(O)cc3)cc2)[C@@]12C(=O)Nc1ccc(I)cc12`, the composite z-score was determined as 0.928.
